For 16 compounds, inhibition results are on record in ChEMBL document CHEMBL1961873, “Compounds: GSK PKIS; Assays: Nanosyn kinase panel” (2012).

Assay [1] deals with Mitogen-activated protein kinase kinase kinase kinase 4 (Homo sapiens) (UniProt O95819). The note with it: at 1 µM.
Assay [2] concerns the target Dual specificity mitogen-activated protein kinase kinase 1 (Homo sapiens) (UniProt Q02750). The note with it: at 0.1 µM.
The target is the same in assay [3]. The note with it: at 1 µM.
The target of assay [4] is Misshapen-like kinase 1 (Homo sapiens) (UniProt Q8N4C8). The note with it: at 0.1 µM.
Misshapen-like kinase 1 (Homo sapiens), sequence (Q8N4C8 whole entry, looked up): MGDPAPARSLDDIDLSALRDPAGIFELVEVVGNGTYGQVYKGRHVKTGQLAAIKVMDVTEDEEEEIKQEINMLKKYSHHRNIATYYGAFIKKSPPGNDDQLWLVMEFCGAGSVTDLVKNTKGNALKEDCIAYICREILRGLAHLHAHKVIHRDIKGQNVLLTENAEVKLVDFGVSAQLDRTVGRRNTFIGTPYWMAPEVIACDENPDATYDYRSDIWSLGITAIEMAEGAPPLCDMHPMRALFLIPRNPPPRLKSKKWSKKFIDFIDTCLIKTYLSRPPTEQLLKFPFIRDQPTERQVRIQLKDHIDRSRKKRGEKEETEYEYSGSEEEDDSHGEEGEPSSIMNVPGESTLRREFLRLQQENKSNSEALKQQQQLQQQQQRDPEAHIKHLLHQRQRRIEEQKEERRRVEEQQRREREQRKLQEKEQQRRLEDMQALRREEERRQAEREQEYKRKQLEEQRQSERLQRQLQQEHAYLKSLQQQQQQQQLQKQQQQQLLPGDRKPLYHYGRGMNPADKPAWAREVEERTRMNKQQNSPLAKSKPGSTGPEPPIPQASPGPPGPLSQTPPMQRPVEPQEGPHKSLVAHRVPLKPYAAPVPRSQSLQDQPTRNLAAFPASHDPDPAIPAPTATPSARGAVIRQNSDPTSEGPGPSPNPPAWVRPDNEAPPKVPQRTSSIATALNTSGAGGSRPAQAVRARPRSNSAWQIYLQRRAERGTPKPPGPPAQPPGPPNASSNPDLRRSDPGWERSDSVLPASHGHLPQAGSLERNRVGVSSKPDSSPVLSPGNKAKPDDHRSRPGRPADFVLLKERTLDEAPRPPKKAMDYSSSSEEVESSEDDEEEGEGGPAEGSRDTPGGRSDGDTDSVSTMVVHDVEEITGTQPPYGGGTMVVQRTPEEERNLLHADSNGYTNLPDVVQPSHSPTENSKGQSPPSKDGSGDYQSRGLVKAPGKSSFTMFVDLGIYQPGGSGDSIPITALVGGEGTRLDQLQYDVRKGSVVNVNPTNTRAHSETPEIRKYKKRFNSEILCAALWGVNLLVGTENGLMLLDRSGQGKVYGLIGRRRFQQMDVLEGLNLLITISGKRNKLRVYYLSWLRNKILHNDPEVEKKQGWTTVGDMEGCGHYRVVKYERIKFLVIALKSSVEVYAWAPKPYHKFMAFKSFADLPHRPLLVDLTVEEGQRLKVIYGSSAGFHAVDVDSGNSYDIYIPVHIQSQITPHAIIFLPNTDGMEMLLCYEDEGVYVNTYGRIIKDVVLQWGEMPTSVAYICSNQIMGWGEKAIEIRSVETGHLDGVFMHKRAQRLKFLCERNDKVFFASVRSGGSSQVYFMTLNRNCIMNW
Assay [5] has the same target. The note with it: at 1 µM.
For assay [6], the target named is T1, Serine/threonine-protein kinase 4 (Homo sapiens) (UniProt Q13043).
T1 sequence (whole entry): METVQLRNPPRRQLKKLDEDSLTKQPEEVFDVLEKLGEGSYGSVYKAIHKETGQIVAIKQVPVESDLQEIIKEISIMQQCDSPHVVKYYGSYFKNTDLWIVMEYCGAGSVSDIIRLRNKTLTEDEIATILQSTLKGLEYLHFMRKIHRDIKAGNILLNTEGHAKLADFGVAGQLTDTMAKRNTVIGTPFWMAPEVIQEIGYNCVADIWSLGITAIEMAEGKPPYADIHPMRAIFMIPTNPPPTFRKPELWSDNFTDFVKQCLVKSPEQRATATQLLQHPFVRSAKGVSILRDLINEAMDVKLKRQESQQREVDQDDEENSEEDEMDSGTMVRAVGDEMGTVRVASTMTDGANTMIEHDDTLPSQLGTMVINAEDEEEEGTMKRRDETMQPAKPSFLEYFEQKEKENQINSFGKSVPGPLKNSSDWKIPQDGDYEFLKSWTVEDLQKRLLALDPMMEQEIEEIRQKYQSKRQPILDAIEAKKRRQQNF
The note with it: at 0.1 µM.

Assay [7] deals with T1, Serine/threonine-protein kinase 4 (Homo sapiens). The note with it: at 1 µM.
The target of assay [8] is T2, Serine/threonine-protein kinase 3 (Homo sapiens) (UniProt Q13188).
T2 sequence (whole entry): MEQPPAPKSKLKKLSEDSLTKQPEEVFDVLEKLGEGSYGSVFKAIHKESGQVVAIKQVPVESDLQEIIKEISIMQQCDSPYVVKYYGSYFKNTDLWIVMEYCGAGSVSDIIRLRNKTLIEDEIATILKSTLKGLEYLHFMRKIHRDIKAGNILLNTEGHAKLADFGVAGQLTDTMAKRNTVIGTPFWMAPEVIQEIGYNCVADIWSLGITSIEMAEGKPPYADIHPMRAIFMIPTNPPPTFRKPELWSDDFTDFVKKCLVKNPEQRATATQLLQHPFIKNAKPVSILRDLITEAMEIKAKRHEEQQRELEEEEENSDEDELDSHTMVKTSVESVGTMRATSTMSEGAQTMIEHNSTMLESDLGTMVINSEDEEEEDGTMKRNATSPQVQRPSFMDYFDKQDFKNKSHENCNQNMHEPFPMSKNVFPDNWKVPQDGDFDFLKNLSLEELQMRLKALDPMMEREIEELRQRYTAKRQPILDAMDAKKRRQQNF
The note with it: at 0.1 µM.

The target of assay [9] is T2, Serine/threonine-protein kinase 3 (Homo sapiens). The note with it: at 1 µM.
Assay [10] has as its target Serine/threonine-protein kinase 26 (Homo sapiens) (UniProt Q9P289). The note with it: at 0.1 µM.

Each structure is given as a SMILES string.

Serine/threonine-protein kinase 26 (Homo sapiens), sequence (Q9P289 2-416 limits assumed): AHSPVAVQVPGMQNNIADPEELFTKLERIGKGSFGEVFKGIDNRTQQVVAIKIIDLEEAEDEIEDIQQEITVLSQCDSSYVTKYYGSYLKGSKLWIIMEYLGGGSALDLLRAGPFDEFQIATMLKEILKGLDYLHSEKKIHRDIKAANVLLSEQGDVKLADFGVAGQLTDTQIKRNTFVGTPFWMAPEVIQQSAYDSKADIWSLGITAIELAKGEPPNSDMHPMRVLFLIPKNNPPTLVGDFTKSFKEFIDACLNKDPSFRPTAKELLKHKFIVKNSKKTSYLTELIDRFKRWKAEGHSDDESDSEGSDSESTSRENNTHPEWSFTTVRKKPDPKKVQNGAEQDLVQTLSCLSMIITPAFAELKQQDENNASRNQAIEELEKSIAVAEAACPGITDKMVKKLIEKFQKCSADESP
Mitogen-activated protein kinase kinase kinase kinase 4 (Homo sapiens), sequence (O95819 2-1239 limits assumed): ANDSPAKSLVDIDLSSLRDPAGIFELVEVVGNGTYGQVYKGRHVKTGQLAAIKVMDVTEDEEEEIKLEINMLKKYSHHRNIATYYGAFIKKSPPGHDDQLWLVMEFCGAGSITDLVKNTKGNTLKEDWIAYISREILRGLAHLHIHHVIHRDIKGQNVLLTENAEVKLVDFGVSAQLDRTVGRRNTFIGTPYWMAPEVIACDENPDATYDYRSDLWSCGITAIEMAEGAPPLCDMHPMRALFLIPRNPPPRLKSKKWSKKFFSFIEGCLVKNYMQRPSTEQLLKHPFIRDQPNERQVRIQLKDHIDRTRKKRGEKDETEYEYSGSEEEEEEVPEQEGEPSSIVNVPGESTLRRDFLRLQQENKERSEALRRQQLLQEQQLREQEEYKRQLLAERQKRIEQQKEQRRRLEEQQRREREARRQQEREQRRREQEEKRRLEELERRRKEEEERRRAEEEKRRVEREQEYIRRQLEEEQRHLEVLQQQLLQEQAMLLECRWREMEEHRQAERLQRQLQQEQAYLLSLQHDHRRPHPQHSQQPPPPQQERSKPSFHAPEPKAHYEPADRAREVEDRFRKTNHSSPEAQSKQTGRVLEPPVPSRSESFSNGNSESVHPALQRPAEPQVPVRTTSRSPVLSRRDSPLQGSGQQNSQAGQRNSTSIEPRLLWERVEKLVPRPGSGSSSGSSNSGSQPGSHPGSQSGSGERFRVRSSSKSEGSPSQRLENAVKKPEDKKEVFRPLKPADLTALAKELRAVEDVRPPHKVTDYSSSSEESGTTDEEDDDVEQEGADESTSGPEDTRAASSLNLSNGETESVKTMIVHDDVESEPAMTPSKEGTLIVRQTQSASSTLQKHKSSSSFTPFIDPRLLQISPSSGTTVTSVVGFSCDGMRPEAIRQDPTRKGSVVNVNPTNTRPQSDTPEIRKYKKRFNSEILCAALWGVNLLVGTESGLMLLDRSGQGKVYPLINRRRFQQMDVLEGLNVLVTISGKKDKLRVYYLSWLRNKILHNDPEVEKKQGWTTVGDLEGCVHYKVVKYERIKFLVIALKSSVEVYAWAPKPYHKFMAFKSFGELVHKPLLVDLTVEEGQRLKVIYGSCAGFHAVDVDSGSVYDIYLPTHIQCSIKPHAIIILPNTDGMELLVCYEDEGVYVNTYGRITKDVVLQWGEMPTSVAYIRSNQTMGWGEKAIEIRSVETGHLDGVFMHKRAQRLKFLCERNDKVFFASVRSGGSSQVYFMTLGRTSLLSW
Dual specificity mitogen-activated protein kinase kinase 1 (Homo sapiens), sequence (Q02750 whole entry): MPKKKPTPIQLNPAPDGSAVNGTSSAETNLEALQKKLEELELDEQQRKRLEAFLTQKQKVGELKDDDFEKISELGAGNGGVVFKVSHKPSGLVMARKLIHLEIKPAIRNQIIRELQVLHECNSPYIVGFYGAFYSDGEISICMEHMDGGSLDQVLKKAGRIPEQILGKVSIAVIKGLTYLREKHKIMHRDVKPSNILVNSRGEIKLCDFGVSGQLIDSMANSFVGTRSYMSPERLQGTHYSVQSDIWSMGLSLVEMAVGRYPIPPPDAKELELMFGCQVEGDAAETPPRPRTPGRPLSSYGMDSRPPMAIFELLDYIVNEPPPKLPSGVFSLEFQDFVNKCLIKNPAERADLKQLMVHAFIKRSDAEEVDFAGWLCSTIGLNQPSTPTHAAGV

Turning to `CS(=O)(=O)CCNCc1ccc(-c2ccc3ncnc(Nc4ccc(OCc5cccc(C(F)(F)F)c5)cc4)c3c2)o1`, the inhibition in assay [1] was found to be 6.36%; in [2], 3.29%; in [3] it was 5.38%; in [4], 5.26%; in [5] it was 3.68%; in [6], 3.43%. For the same compound, the inhibition in assay [7] was 5.83%; in assay [8], 4.6%; in assay [9] it was 5.04%; in [10], -1.93%.

As to `COc1cc(N2CCN(C(C)C)CC2)ccc1Nc1nc(Nc2cccc3ncccc23)c2cc[nH]c2n1`, the inhibition in assay [1] was 8.08%; in [2], -1.29%; in assay [3] it was 0.07%; in assay [4], 0.56%; in assay [5] it was 6.73%; in assay [6], -1.1%. Moreover, the inhibition was 0.07% in [7], 0.03% in assay [8], 0.57% in assay [9] and -0.29% in assay [10].

On to `CNC(=O)c1cncc(/C=C/c2ccccc2C)c1`, for which the inhibition came out at 19.7% in [1]; 6.36% in assay [2]; 5.22% in assay [3]; 8.44% in [4]; 15.5% in assay [5]; 9.28% in [6]. For the same compound, the inhibition in assay [7] was found to be 17.2%; in assay [8] it was 9.07%; in [9], 15.2%; in assay [10] it was 1.02%.

In the case of `COc1ccc2ncn(-c3cc(O[C@H](C)c4ccccc4C(F)(F)F)c(C(N)=O)s3)c2c1`, the inhibition is 3.61% in assay [1]; 0.25% in [2]; -0.57% in [3]; 1.05% in assay [4]; 4.03% in assay [5]; 1.43% in assay [6]. The inhibition turned out to be 22.5% in assay [7], 0.2% in assay [8], 18.8% in assay [9] and 0.64% in [10].

Regarding `COc1c(C(N)=O)cc(-c2ccc(Cl)cc2)cc1-c1ccc(S(N)(=O)=O)cc1`, the inhibition in assay [1] was 5.7%; in assay [2] it was 3.99%; in [3], 3.65%; in assay [4], 6.03%; in assay [5], 7.24%; in assay [6] it was 2.89%. Moreover, the inhibition is 4.76% in assay [7], 5.08% in assay [8], 4.15% in assay [9] and -1.15% in [10].

Turning to `N#Cc1ccc2c(-c3ccnc(NC4CC4)n3)c(-c3ccc(F)cc3)nn2c1`, the inhibition in assay [1] worked out at 46%; in assay [2], 0.85%; in assay [3], 3.35%; in assay [4], 6%; in [5], 30.2%; in assay [6] it was 0.26%. The inhibition in [7] was 1.31%; in [8], 1.49%; in assay [9], 1.55%; in assay [10], -1.26%.

Regarding `CCCNc1cccc(-n2ncc3c(N/N=C/c4ccncc4)ncnc32)c1`, the inhibition worked out at 44.1% in assay [1]; 1.7% in assay [2]; 2.07% in assay [3]; 5.44% in assay [4]; 35.9% in assay [5]; 4.12% in [6]. Also, the inhibition in assay [7] is 12.3%; in assay [8], 5.92%; in assay [9], 9.89%; in [10], 1.77%.

Turning to `O=C(O[C@H]1CN[C@H](C#Cc2cc3ncnc(Nc4ccc(OCc5cccc(F)c5)c(Cl)c4)c3s2)C1)N1CCOCC1`, the inhibition in assay [1] is 8.44%; in assay [2], 6.24%; in assay [3], 5.74%; in assay [4], 6.37%; in [5], 9.94%; in assay [6] it was 4.18%. Also, the inhibition in assay [7] was 8.15%; in [8], 5.87%; in [9], 6.61%; in assay [10] it was -0.22%.

In the case of `Cc1c2ccc(N(C)c3ccnc(Nc4cccc(S(N)(=O)=O)c4)n3)cc2nn1C`, the inhibition in assay [1] was found to be 55.2%; in assay [2], 6.31%; in [3] it was 10.7%; in [4], 12.8%; in assay [5] it was 55.3%; in assay [6], 6.6%. In addition, the inhibition is 8.01% in assay [7], 5.78% in assay [8], 7.64% in assay [9] and -1.28% in assay [10].

Turning to `O=C(O[C@H]1CN[C@H](C#Cc2cc3ncnc(Nc4ccc5c(cnn5Cc5ccccc5)c4)c3s2)C1)N1CCOCC1`, the inhibition was 2.37% in [1]; -0.35% in assay [2]; -0.55% in assay [3]; -0.37% in [4]; 1.62% in [5]; 2.4% in assay [6]. The inhibition in assay [7] worked out at 4.54%; in assay [8], 1.56%; in [9] it was 5.49%; in assay [10], 0.75%.

For the compound `CCS(=O)(=O)c1ccc(OC)c(Nc2ncc(-c3cccc(F)c3)o2)c1`, the inhibition in assay [1] came to 19.2%; in assay [2], 4.98%; in assay [3], 5%; in assay [4] it was 8.05%; in [5], 16.1%; in assay [6] it was 3.31%. Besides, the inhibition in [7] is 8.63%; in assay [8] it was 5.69%; in assay [9], 8.4%; in assay [10] it was -0.55%.

Regarding `CC1=C(C(=O)Nc2ccc3[nH]ncc3c2)C(c2ccc(F)cc2)N=C(c2ccc(C(F)(F)F)nc2)N1` (stereo not given), the inhibition was 2.92% in assay [1]; -0.07% in [2]; 3.43% in [3]; 4.22% in [4]; 2.06% in assay [5]; 2.29% in assay [6]. Also, the inhibition is 2.27% in [7], 2.18% in [8], 0.56% in [9] and -0.24% in [10].

Take `CN(C)CCNC(=O)Nc1ccc(N(C)c2ccnc(Nc3ccc(CS(C)(=O)=O)cc3)n2)cc1`: the inhibition in assay [1] worked out at 14.6%; in assay [2], 4.9%; in [3], 4.12%; in assay [4], 5.87%; in assay [5], 10.1%; in assay [6], 6.4%. Also, the inhibition was 11.4% in [7], 6.63% in assay [8], 6.98% in assay [9] and -0.89% in assay [10].

With `COc1cc(Nc2ncc(-c3ccccc3)o2)cc(OC)c1`, the inhibition in assay [1] was 18.8%; in assay [2], 4.41%; in assay [3] it was 3.91%; in [4] it was 8.63%; in assay [5], 19.5%; in assay [6] it was 3.72%. Also, the inhibition in [7] was 6.2%; in [8], 6.11%; in assay [9] it was 6.9%; in assay [10], -1.04%.

As to `COc1cccc(-n2ncc3c(N/N=C/c4ccc(C(=O)NCCN(C)C)cc4)ncnc32)c1`, the inhibition in [1] was found to be 78.1%; in assay [2], 2.77%; in assay [3], 4.04%; in assay [4], 23.1%; in assay [5], 64.8%; in [6] it was 4.6%. Moreover, the inhibition is 10.1% in assay [7], 4.33% in assay [8], 6.3% in [9] and -1.8% in assay [10].

For the compound `NS(=O)(=O)c1ccc(N/N=C2\C(=O)Nc3cccc(CCc4ccncc4)c32)cc1`, the inhibition in assay [1] came to 16.9%; in assay [2], 1.96%; in assay [3], 3.3%; in assay [4], 4%; in assay [5], 10.8%; in assay [6], 31.3%. Also, the inhibition is 48.9% in [7], 20.1% in [8], 29.8% in [9] and 10.5% in [10].
